What all share (assay): NCI-60 one-dose screen, 48 h (100 = growth as untreated, 0 = no growth, -100 = all killed)
What all share (conditions): 10 µM unless noted

Test [1] has as its system SK-MEL-2 melanoma.
The test system of test [2] is EKVX NSCLC.
In test [3] the test system is SN12C renal.
Test [4] concerns UO-31 renal.
Test [5] relates to TK-10 renal.
For test [6], the system named is ACHN renal.
For test [7], the system named is CAKI-1 renal.
The subject of test [8] is A498 renal.
The subject of test [9] is CCRF-CEM leukemia.
In test [10] the test system is MOLT-4 leukemia.
For test [11], the system named is RPMI-8226 leukemia.
For test [12], the system named is OVCAR-8 ovarian.
Test [13] relates to OVCAR-5 ovarian.
Test [14] has as its system OVCAR-4 ovarian.
The subject of test [15] is SK-OV-3 ovarian.
In test [16] the test system is IGROV1 ovarian.
Test [17] deals with OVCAR-3 ovarian.
Test [18] relates to HS 578T breast.
Test [19] relates to NCI/ADR-RES ovarian.
Test [20] deals with SR leukemia.

Compounds without any hit were thinned out: in the full panel of roughly 83,000, 20% have a hit.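 Single-concentration screen, 48 h exposure, 96-well plates. Endpoint: percent growth. Below 10 = active.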 Values without a mark were called inactive. Calls of active or inactive are those of the source.

For the compound `COc1cccc(Nc2nc(SC)nc(-c3cccc([N+](=O)[O-])c3)c2C#N)c1`, the growth was 96.3% in test [1]; 64.7% in test [2]; 68.8% in [3]; 26.7% in test [4]; 75.8% in [5]; 23.9% in test [6]. Also, the growth in [7] is 60.1%; in test [8], 78.5%; in test [9], 99.6%; in test [10], 98.2%; in test [11], 95%; in [12] it was 36.4%. Also, the growth in test [13] is 81.6%; in test [14], -1.38% (active); in [15], 31.3%; in test [16] it was 74.7%; in [17] it was 51.8%; in test [18], 45%. In addition, the growth in [19] is 70.2%.
In the case of `COc1cccc(-c2nc3sccn3c2-c2ccnc(NCCNS(=O)(=O)c3ccccc3)c2)c1`, the growth in test [1] is 30.1%; in test [2] it was 29.8%; in test [3], 28.9%; in [4] it was 5.71% (active); in test [5], 55.5%; in [6], 10.4%. Also, the growth in [7] was 9.12% (active); in test [8], 44.2%; in test [9], 10.1%; in [10] it was 12%; in test [11], -27.1% (active); in test [12] it was 13.9%. Moreover, the growth in test [13] was 45.3%; in test [14], 15.2%; in [15] it was 42%; in [16] it was 25.5%; in [17] it was 42.2%; in test [18] it was 35.7%. The growth in test [19] is 6.38% (active).
Consider `C=CC(=O)Nc1cccc(-c2nc(SC)nc(NCCN3CCOCC3)c2C#N)c1`, for which the growth was 82.6% in [1]; 86.5% in test [2]; 81.2% in test [3]; 61.4% in test [4]; 134% in [5]; 80.8% in test [6]. The growth is 86.2% in [7]; 78.3% in test [8]; 95.6% in test [9]; 75.9% in test [10]; 81.4% in test [11]; 83.1% in test [12]. The growth in [13] is 107%; in [14], 90.6%; in test [15], 108%; in [16], 90.4%; in [17], 97.8%; in test [18], 82.6%. In addition, the growth in test [19] is 95%.
Regarding `CCOC(=O)C(C)(C#N)C1C=CCCC1` (configuration not stated), the growth was 96.5% in test [1]; 96.7% in [2]; 95% in [3]; 84% in test [4]; 83.2% in test [5]; 92.3% in [6]. Moreover, the growth is 75.1% in [7]; 63.2% in test [8]; 84.6% in [9]; 98% in [10]; 92.9% in test [11]; 98.8% in test [12]. Moreover, the growth is 68.2% in [13]; 91.5% in test [14]; 95.1% in test [15]; 94.8% in [16]; 90.6% in test [17]; 84.1% in test [18]. For the same compound, the growth in test [19] is 91.9%.
Consider `O=S(=O)(Nc1ccc(OC(F)F)cc1)c1ccc(-c2cnc(C3CC3)o2)cc1`, for which the growth is 63.9% in test [1]; 61.7% in test [2]; 77.5% in [3]; 60.2% in [4]; 102% in [5]; 79.4% in test [6]. In addition, the growth was 47.2% in test [7]; 16.9% in [8]; 66.8% in test [9]; 50.1% in test [10]; 52.8% in test [11]; 78.4% in [12]. Also, the growth was 97.5% in test [13]; 52.3% in test [14]; 83.4% in test [15]; 64.8% in test [16]; 71.5% in [17]; 75.5% in test [18]. In addition, in test [19], the growth was 41.5%.
As for `COc1cc(C=Nc2oc(-c3ccccc3)c(-c3ccccc3)c2C#N)cc(CN2CCCCC2)c1O`, the growth is 103% in test [1]; 95% in [2]; 99.5% in [3]; 73.6% in test [4]; 107% in test [5]; 99.6% in [6]. The growth was 86.6% in test [7]; 72.3% in test [8]; 101% in [9]; 86.8% in test [10]; 100% in test [11]; 105% in test [12]. The growth was 97% in [13]; 91.6% in [14]; 116% in [15]; 99.6% in [16]; 110% in test [17]; 95.9% in test [18]. Further, in test [19], the growth was 95.7%.
In the case of `C=CC(=O)Nc1cccc(Nc2nc(SC)nc(-c3cccc([N+](=O)[O-])c3)c2C#N)c1`, the growth in test [1] is 46.8%; in test [2], 53.2%; in test [3] it was 62.9%; in [4], 60.8%; in test [5], 32.1%; in test [6] it was 55.6%. Besides, the growth in test [7] is 42.6%; in [8], -1.13% (active); in test [9], 72.2%; in test [10], 59.8%; in test [11], 48.2%; in [12], 43.4%. Moreover, the growth in test [13] was 71.8%; in test [14] it was 32.9%; in test [15] it was 74.3%; in test [16], 54.9%; in test [17], 19.9%; in test [18], 53.7%. In addition, the growth in test [19] is 61.8%.
On to `CCCCN(CCCC)CCCn1c(-c2ccccc2)ccc1-c1ccccc1`, for which the growth in test [1] is 93.5%; in test [2], 49.6%; in test [3] it was 70.7%; in test [4] it was 56.9%; in [5] it was 83.1%; in [6], 62.9%. Further, the growth was 59.8% in test [7]; 59.3% in [8]; 44.3% in [9]; 55% in test [10]; 42.7% in [20]; -2.32% (active) in test [11]. The growth in [12] is 82.4%; in test [14] it was 37%; in test [15], 81.3%; in test [16], 64.5%; in test [17], 59.2%; in test [18], 82.7%. The growth in test [19] is 65.1%.

Source of the values: PubChem BioAssay (NCI).
